Inconclusive results are not listed. Activity calls are given as the source filed them. The call rests on the fitted dose curve; in most records, active means well fitted curve in the direction sought with a large enough effect; inconclusive means small, poorly fitted or top-dose-only effect, or another doubt; inactive means no such curve, though single readings can be large; an effect the other way counts as inactive or inconclusive.

Experiment [1] is described as follows: Quantitative High-Throughput drug screen in 47 multiple myeloma cell lines against the NCATS MIPE library collection: ARD_JJKsccE7 cell viability assay (AID 1918929; further: potency means the concentration at half of the fitted maximal effect). In a few lines:
(§1)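 Steps: seed 500 cells per well; pin-transfer MIPE 4.0 library; incubate 48 h at 37C, 5% CO2, humidified; add CellTiter-Glo, 5 min room temperature; read luminescence.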

Experiment [2] in a line: Quantitative High-Throughput drug screen in 47 multiple myeloma cell lines against the NCATS MIPE library collection: KMM1_JCRB cell viability assay (AID 1918960). Further: nearly all actives have a fitted effect of over 30% in size. Further: potency means the concentration at half of the fitted maximal effect. Put shortly:
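Myeloma cells at 500 per well in 1536-well format treated with MIPE 4.0 library by pin transfer for 48 h at 37C, 5% CO2. Viability from ATP luminescence (CellTiter-Glo), normalized to DMSO (100%) and media-only (0%) wells.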

Experiment [3] in a line: Quantitative High-Throughput drug screen in 47 multiple myeloma cell lines against the NCATS MIPE library collection: JIM3_ECACC cell viability assay (AID 1918963; further: nearly all actives have a fitted effect of over 35% in size; further: potency means the concentration at half of the fitted maximal effect). In a few lines: (§2)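 Inhibition of cell viability is measured here. Each line was plated at 500 cells per well, treated with MIPE 4.0 drugs, kept 48 hours at 37C, then assayed for ATP content by CellTiter-Glo luminescence.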

Experiment [4] is described as follows: Quantitative High-Throughput drug screen in 47 multiple myeloma cell lines against the NCATS MIPE library collection: JIM1_ECACC cell viability assay (AID 1918964; further: potency means the concentration at half of the fitted maximal effect). In a few lines: as §1
Experiment [5] in a line: Quantitative High-Throughput drug screen in 47 multiple myeloma cell lines against the NCATS MIPE library collection: INA6_PLB cell viability assay (AID 1918965; further: nearly all actives have a fitted effect of over 55% in size; further: potency means the concentration at half of the fitted maximal effect). Put shortly:
(§3)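 qHTS of the MIPE 4.0 collection: 500 myeloma cells/well, 48 h drug exposure at 37C in 5% CO2, then CellTiter-Glo for 5 min at room temperature before luminescence reading.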

A short description of experiment [6]: Quantitative High-Throughput drug screen in 47 multiple myeloma cell lines against the NCATS MIPE library collection: Karpas25_ECACC cell viability assay (AID 1918968; further: nearly all actives have a fitted effect of over 35% in size; further: potency means the concentration at half of the fitted maximal effect). Put shortly:
as §1

A short description of experiment [7]: Quantitative High-Throughput drug screen in 47 multiple myeloma cell lines against the NCATS MIPE library collection: KMS27_JCRB cell viability assay (AID 1918970). Further: nearly all actives have a fitted effect of over 30% in size. Further: potency means the concentration at half of the fitted maximal effect. In a few lines:
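Myeloma cells (500 per well) were exposed to MIPE 4.0 compounds for 48 h at 37 °C, 5% CO2; viability was read as ATP luminescence with CellTiter-Glo, normalized to DMSO-only (100%) and media-only (0%) wells.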

Experiment [8] can be described thus: Quantitative High-Throughput drug screen in 47 multiple myeloma cell lines against the NCATS MIPE library collection: KMS12BM_JCRB cell viability assay (AID 1918971). Further: nearly all actives have a fitted effect of over 35% in size. Further: potency means the concentration at half of the fitted maximal effect. In a few lines:
(§4)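 Viability readout: CellTiter-Glo luminescence following 5 min room-temperature incubation with reagent. Prior exposure: 48 h, 37C, humidified 5% CO2, 500 cells per well.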

A short description of experiment [9]: Quantitative High-Throughput drug screen in 47 multiple myeloma cell lines against the NCATS MIPE library collection: KMS12PE_JCRB cell viability assay (AID 1918972). Further: nearly all actives have a fitted effect of over 30% in size. Further: potency means the concentration at half of the fitted maximal effect. In a few lines: as §3
A short description of experiment [10]: Quantitative High-Throughput drug screen in 47 multiple myeloma cell lines against the NCATS MIPE library collection: KMS26_JCRB cell viability assay (AID 1918975). Further: nearly all actives have a fitted effect of over 45% in size. Further: potency means the concentration at half of the fitted maximal effect. Put shortly: as §4
A short description of experiment [11]: Quantitative High-Throughput drug screen in 47 multiple myeloma cell lines against the NCATS MIPE library collection: KHM11_PLB cell viability assay (AID 1918962). Further: nearly all actives have a fitted effect of over 35% in size. Further: potency means the concentration at half of the fitted maximal effect. Put shortly:
as §2

Experiment [12] is described as follows: Quantitative High-Throughput drug screen in 47 multiple myeloma cell lines against the NCATS MIPE library collection: H1112_PLB cell viability assay (AID 1918967; further: nearly all actives have a fitted effect of over 30% in size; further: potency means the concentration at half of the fitted maximal effect). Put shortly:
as §1

Experiment [13] can be described thus: Quantitative High-Throughput drug screen in 47 multiple myeloma cell lines against the NCATS MIPE library collection: MMM1_PLB cell viability assay (AID 1918976). In a few lines:
(§5)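 Viability after 48 h drug exposure was measured as ATP-dependent luminescence. Cells, 500 per well, sat at 37 °C under 5% CO2; DMSO wells set 100%, media-only wells 0%.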

Experiment [14] is described as follows: Quantitative High-Throughput drug screen in 47 multiple myeloma cell lines against the NCATS MIPE library collection: Karpas417_ECACC cell viability assay (AID 1918961). The note with it: Karpas417 myeloma viability, CellTiter-Glo ATP luminescence, 48 h; viability (% of DMSO): at 45.8 µM (top of the series). Put shortly:
as §3

Experiment [15] can be described thus: Quantitative High-Throughput drug screen in 47 multiple myeloma cell lines against the NCATS MIPE library collection: MOLP8_DSMZ cell viability assay (AID 1918977). Further: nearly all actives have a fitted effect of over 45% in size. Further: potency means the concentration at half of the fitted maximal effect. Put shortly: as §5
Experiment [16] in a line: Quantitative High-Throughput drug screen in 47 multiple myeloma cell lines against the NCATS MIPE library collection: NCIH929_DSMZ cell viability assay (AID 1918978). Further: nearly all actives have a fitted effect of over 35% in size. Further: potency means the concentration at half of the fitted maximal effect. In a few lines:
as §5

The nature of experiment [17]: Quantitative High-Throughput drug screen in 47 multiple myeloma cell lines against the NCATS MIPE library collection: Karpas620_DSMZ cell viability assay (AID 1918959). Further: nearly all actives have a fitted effect of over 30% in size. Further: potency means the concentration at half of the fitted maximal effect. In a few lines:
as §2

Experiment [18] in a line: Quantitative High-Throughput drug screen in 47 multiple myeloma cell lines against the NCATS MIPE library collection: KMS20_JCRB cell viability assay (AID 1918973). Further: nearly all actives have a fitted effect of over 45% in size. Further: potency means the concentration at half of the fitted maximal effect. In a few lines: as §1
Experiment [19] in a line: Quantitative High-Throughput drug screen in 47 multiple myeloma cell lines against the NCATS MIPE library collection: JJN3_DSMZ cell viability assay (AID 1918966; further: potency means the concentration at half of the fitted maximal effect; nearly all actives have a fitted effect of over 50% in size). Put shortly:
as §1

Experiment [20] in a line: Quantitative High-Throughput drug screen in 47 multiple myeloma cell lines against the NCATS MIPE library collection: KMS21BM_JCRB cell viability assay (AID 1918974). To be noted: ATP luminescence, 48 h; viability: at 45.8 µM (top of the series) unless noted. Put shortly:
as §1

As to `CC(C)C(=O)Nc1ncc(-c2cc(C(F)F)nn2-c2c(Cl)cccc2Cl)s1`, the Potency was 20.9 µM (active) in experiment [1]; 16.6 µM (active) in [2]; 23.5 µM (active) in [3]; 10.5 µM (active) in [4]; 23.5 µM (active) in experiment [5]; 20.9 µM (active) in [6]. Besides, the Potency in experiment [7] is 14.8 µM (active); in experiment [8], 26.4 µM (active); in experiment [9], 16.6 µM (active); in experiment [10], 18.7 µM (active).

Turning to `O=C(O)[C@H]1O[C@H](Oc2cc3oc(-c4ccccc4)cc(=O)c3c(O)c2O)[C@H](O)[C@@H](O)[C@H]1O`, the Potency entry in [1], in experiment [5], in [12], in experiment [6] and in experiment [9] was “inactive” throughout. Besides, the Potency in experiment [11], in experiment [10] and in [13] was 20.9 µM (active) in each case.

For the compound `CC(=NNC(=S)N1CCC1)c1ccccn1`, the Potency in experiment [1] was 0.001 µM (active); in [7] it was 0.001 µM (active); in [8] it was 0.0042 µM (active); in [9], 0.001 µM (active). The Potency entry in experiment [14], in experiment [3], in experiment [5], in experiment [12], in experiment [15] and in experiment [16] was “inactive” throughout.

With `CCC(CC)[C@H](NC(C)=O)[C@@H]1[C@H](O)[C@@H](C(=O)O)C[C@@H]1N=C(N)N`, the Potency entry in experiment [1], in [11], in experiment [3], in [5], in experiment [12] and in experiment [7] was “inactive” in each case. In experiment [16], the Potency entry is “inactive”.

For `O=C(CCN1CCN(C(=O)OCc2cc(Cl)cc(Cl)c2)CC1)c1ccc2[nH]c(=O)oc2c1`, the Potency in experiment [1] was 0.0166 µM (active); in experiment [11], 2.64 µM (active). The Potency result in [2], in [3], in experiment [12], in experiment [8], in experiment [9] and in [15] was “inactive” throughout. In experiment [16], the Potency entry is “inactive”.

`CC1(C)Cc2c(sc(NC(=S)NC(=O)c3ccccc3)c2C(=O)O)CO1`: the Potency in [17] was 5.9 µM (active). Further, the Potency result in [11] and in experiment [4] was “inactive” each time.

Consider `COc1cc(Nc2ncc(F)c(Nc3ccc4c(n3)NC(=O)C(C)(C)O4)n2)cc(OC)c1OC`, for which, in experiment [17], the Potency entry was “inactive”. For the same compound, the Potency in [3] was 0.935 µM (active); in experiment [5], 1.18 µM (active); in [6] it was 1.66 µM (active); in [7] it was 11.8 µM (active); in [18], 1.05 µM (active); in experiment [10] it was 9.35 µM (active). In addition, the Potency in experiment [15] is 7.43 µM (active); in experiment [16] it was 1.18 µM (active).

For `Cc1c(NC(=O)c2ccc(C(C)(C)C)cc2)cccc1-c1cn(C)c(=O)c(Nc2ccc(C(=O)N3CCOCC3)cc2)n1`, the Potency in experiment [17] was 9.35 µM (active); in experiment [2], 6.62 µM (active); in experiment [5], 23.5 µM (active); in experiment [19] it was 14.8 µM (active); in experiment [6], 16.6 µM (active); in [8], 23.5 µM (active). The Potency was 5.26 µM (active) in experiment [9], 16.6 µM (active) in experiment [10], 26.4 µM (active) in experiment [13] and 20.9 µM (active) in experiment [16]. Moreover, the Potency result in [11] and in experiment [15] was “inactive” each time.

Take `C[N+]1(C)[C@@H]2CC(OC(=O)[C@H](CO)c3ccccc3)C[C@H]1[C@H]1O[C@@H]12` (stereo partly specified): the Potency result in [17], in experiment [2], in [4], in [12], in experiment [7] and in [8] was “inactive” throughout. Also, the Potency entry in [9], in experiment [18], in experiment [10] and in experiment [15] was “inactive” each time.

As for `CNC(=O)c1ccccc1Sc1ccc2c(C=Cc3ccccn3)n[nH]c2c1`, the Potency in [17] was 0.264 µM (active); in experiment [2], 3.32 µM (active); in experiment [5] it was 18.7 µM (active); in experiment [12], 0.296 µM (active); in experiment [6] it was 16.6 µM (active); in experiment [9], 1.66 µM (active). Further, the Potency in [13] and in experiment [16] was 20.9 µM (active) in each case.

In the case of `CC[C@@H]1C=C(C)C[C@H](C)C[C@H](OC)[C@H]2O[C@@](O)(C(=O)C(=O)N3CCCC[C@@H]3C(=O)O[C@H](C(C)=C[C@@H]3CC[C@H](Cl)[C@H](OC)C3)[C@H](C)[C@@H](O)CC1=O)[C@H](C)C[C@H]2OC`, the Potency in experiment [17] is 13.2 µM (active); in experiment [2] it was 8.33 µM (active); in experiment [3], 18.7 µM (active); in experiment [5], 5.26 µM (active); in [19], 20.9 µM (active); in experiment [12] it was 18.7 µM (active). The Potency in [7] was 8.33 µM (active); in experiment [9], 7.43 µM (active); in [13], 11.8 µM (active).

On to `O=c1cc(-c2cccc3c2Sc2ccccc2S3)oc(N2CCOCC2)c1`, for which the Potency in experiment [17] is 18.7 µM (active); in [3] it was 16.6 µM (active); in experiment [4], 16.6 µM (active); in experiment [5], 18.7 µM (active); in [12] it was 20.9 µM (active); in experiment [6], 14.8 µM (active). Also, the Potency in [8] is 23.5 µM (active); in [9] it was 16.6 µM (active); in experiment [18], 13.2 µM (active); in experiment [16], 18.7 µM (active).

For `O=C1C[C@@H](c2ccc(O)cc2)Oc2cc(O)cc(O)c21`, the Potency entry in experiment [17], in [11], in experiment [3], in experiment [4], in [12] and in [6] was “inactive” in each case. Further, the Potency result in experiment [9] and in [15] was “inactive” each time. The Potency in [7] is 0.0118 µM (active).

As for `CCn1c(C(=O)N(C2CC2)C2CC2)cc2c3c(ncn3C)c(Nc3cc(C)n(C)n3)nc21`, the Potency result in [17], in experiment [7], in experiment [8], in [20] and in experiment [10] was “inactive” in each case. Further, the Potency in experiment [5] was 16.6 µM (active); in [12], 18.7 µM (active); in experiment [9], 11.8 µM (active); in experiment [18], 16.6 µM (active).

Turning to `COc1ccc2c(Oc3ccc(NC(=O)c4c(C)n(CC(C)(C)O)n(-c5ccccc5)c4=O)nc3)ccnc2c1`, the Potency result in experiment [17], in experiment [3], in [4], in experiment [12], in [7] and in experiment [16] was “inactive” throughout.

As to `C=CCc1ccc(O)c(-c2ccc(O)c(CC=C)c2)c1`, the Potency was 26.4 µM (active) in [17]; 20.9 µM (active) in experiment [3]; 18.7 µM (active) in experiment [5]; 23.5 µM (active) in [7]; 20.9 µM (active) in experiment [9]; 23.5 µM (active) in experiment [18].

Take `CO[C@H]1C[C@@H]2CC[C@@H](C)[C@@](O)(O2)C(=O)C(=O)N2CCCC[C@@H]2C(=O)O[C@H]([C@@H](C)C[C@@H]2CC[C@H](O)[C@H](OC)C2)CC(=O)[C@H](C)C=C(C)[C@@H](O)[C@@H](OC)C(=O)[C@H](C)C[C@H](C)C=CC=CC=C1C`: the results for the Potency in experiment [17] and in [6] were 16.6 µM (active) and 18.7 µM (active), respectively. Besides, the Potency result in experiment [3] and in experiment [10] was “inactive” throughout.

Take `Cn1cc(C=C2C(=O)Nc3cccnc32)c2ccccc21`: the Potency result in experiment [17], in experiment [12], in experiment [6], in [7], in experiment [10] and in experiment [15] was “inactive” in each case. In experiment [3], the Potency is 16.6 µM (active).
